Consider 35 molecules from PubChem BioAssay.

Tested on in one assay: not listed separately
As to the kind of experiment: anti-His antibody binders, primary screen, artefact control for SMM control protein annotation, biochemical, small-molecule microarray, 635 nm fluorescence (AID 1128).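 Further: score merges feature fluorescence with signal-to-noise for each printed compound spot.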 The conditions noted are these: anti-His Alexa647 antibody binding, higher = more signal.
In turn, `COC(=O)[C@@H]1N=C(c2ccc(OCCCO)cc2)O[C@@H]1C` displayed a composite z-score of 0.217.

For `C=C[C@H]1C(C(=O)OCC)=CC[C@@H](c2ccccc2)N1S(=O)(=O)c1ccc(C)cc1`, the composite z-score is 1.53.

Molecule `CC(c1ccccc1)C(O)C1C=CC2C(=O)N(C)C(=O)C2N1Nc1ccccc1` (stereo not given) gave a composite z-score of 1.79.

`NC(=O)NCC#Cc1ccc2c(c1)[C@]1(C(=O)N2)[C@H](c2ccccc2OCCO)N2[C@H](c3ccccc3)[C@H](c3ccccc3)OC(=O)[C@H]2[C@@H]1C(=O)NC[C@H](O)c1ccccc1` returned a composite z-score of 1.1.

On to `CCCCC[C@H]1OC[C@@]23C=C(Br)[C@@H](CC12)[C@@]1(CO1)C3=O` (stereo not given in full), for which the composite z-score was 2.98.

`CCC#CCN(Cc1ccccc1Br)[C@H](/C=C/C1CC1)[C@@H](O)Cc1ccccc1` came in with a composite z-score of 0.251.

Turning to `COC(=O)C(CC#Cc1ccc2c(c1)[C@]1(C(=O)N2)[C@H](c2ccc(O)cc2)N2[C@H](c3ccccc3)[C@H](c3ccccc3)OC(=O)[C@H]2[C@@H]1C(=O)NC[C@H](O)c1ccccc1)C(=O)OC`, the composite z-score was 0.509.

`CCCCC(O)C1C=CC2C(=O)N(C)C(=O)C2N1N(c1ccccc1)c1ccccc1` (stereo not given): the composite z-score came out at 1.92.

Molecule `O=C1[C@H]2C=C(I)[C@H](C[C@@H]2OCCOCCO)[C@@]12CO2` displayed a composite z-score of -0.0655.

For `C=CC[C@]1(C(=O)N2CCCCC2)N=C(c2ccc(OCCCO)cc2)O[C@H]1c1ccccc1CN=[N+]=[N-]`, the composite z-score came out at 1.33.

`COC(=O)[C@@]1(Cc2ccc(OC)cc2)[C@H]2c3cc(C(=O)N4CCCC4)n(CCO)c3C[C@H]2CN1C(=O)c1ccccc1`: the composite z-score came out at 0.603.

`C=CC[C@]1(C(=O)N2CCOCC2)COC(c2ccc(OCCCO)cc2)=N1` registered a composite z-score of 2.4.

In turn, `CN(C)C(=O)[C@]1(CCC(=O)OC(C)(C)C)N=C(c2ccc(OCCCO)cc2)O[C@@H]1c1ccccc1CN=[N+]=[N-]` gave a composite z-score of 1.31.

In turn, `CO[C@H]1O[C@H](CO)[C@@H](OC(=O)Nc2ccc3c(c2)OCO3)[C@H](OC(=O)Nc2ccc3c(c2)OCO3)[C@@H]1OC(=O)Nc1ccc2c(c1)OCO2` returned a composite z-score of 1.67.

As to `C=C[C@@H](OC)[C@H](OC(=O)Nc1ccc(OC)cc1)c1ccc(O)c(F)c1`, the composite z-score was found to be 0.0143.

`COC(=O)c1c(CC[C@@H](CO)NC(=O)N[C@@H](C)Cn2cc(-c3ccccn3)nn2)oc(C(C)=O)c1C(=O)OC` returned a composite z-score of 1.73.

On to `CCCC[C@@H](O)C1=C(COC)C[C@H]2C(=O)N(Cc3ccccc3)C(=O)[C@H]2[C@H]1CO`, for which the composite z-score is 0.708.

`CCCN1C(=O)[C@]2(Cc3ccccc31)N=C(c1ccc(OCCCO)cc1)O[C@@H]2c1ccccc1` displayed a composite z-score of 1.18.

Turning to `CCOC(=O)C[C@H]1[C@H](OC(=O)c2ccc(C(=O)c3ccccc3)cc2)[C@@H](NC(=O)C2CCCCC2)c2cc(OCCCO)ccc2N1C(=O)c1ccc2ccccc2n1`, the composite z-score is 0.497.

Molecule `COc1cccc(C)c1NC(=O)O[C@H]1[C@H](OC(=O)Nc2ccc3c(c2)OCO3)[C@@H](OC(=O)Nc2ccc3c(c2)OCO3)[C@@H](OC)O[C@@H]1CO` yielded a composite z-score of 0.4.

Regarding `CC(C)(C)OC(=O)COc1cccc(C(=O)CCN2CCOCC2)c1`, the composite z-score was -0.413.

As for `CC(C)NC(=O)[C@@]1(C)c2ccccc2C(=O)N(Cc2ccc(OC(F)(F)F)cc2)[C@H]1c1ccc(CO)cc1`, the composite z-score was determined as 0.22.

In turn, `COc1cc2c(cc1O)C(c1cccs1)N(Cc1cc3c(cc1Br)OCO3)CC2` (stereo not given) displayed a composite z-score of 1.83.

As to `CCCCNC(=O)c1ccc(C#CC(C)(C)C)c(OC(C)=O)c1`, the composite z-score came to 0.213.

`CCCC1(C(=O)OC)C=C2C(=C(C)C(=O)C2C)CN1` (stereo not given) had a composite z-score of 2.81.

The molecule `O=C(C1N=C(c2ccc(OCCCO)cc2)N(c2ccccc2)O1)N1CCCCC1` (stereo not given) yielded a composite z-score of 1.94.

`CCCCN1CC=CC23O[C@@H]4/C=C\CCC(C)OC(=O)C4[C@H]2C(=O)N(CCCO)[C@@H]3C1=O` (stereo not given in full) registered a composite z-score of 1.41.

As for `Cc1ccc(S[C@]2(C(=O)NCC(F)(F)F)CC(=O)N(Cc3cc(C(F)(F)F)cc(C(F)(F)F)c3)[C@@H]2c2ccc(CO)cc2)cc1`, the composite z-score was 1.86.

In turn, `COC(=O)[C@@]1(Cc2ccc(F)cc2)[C@H]2c3cc(C(=O)N(C)C)n(CCc4ccc(OC)c(Br)c4)c3C[C@H]2CN1C(=O)c1ccccc1` registered a composite z-score of 1.18.

Take `O=C(NCCN1CCOCC1)[C@@H]1c2ccccc2C(=O)N(Cc2ccccc2Cl)[C@H]1c1ccc(CO)cc1`: the composite z-score was -1.29.

In turn, `CCCCCN1CC=CC23O[C@@H]4/C=C\CCCOC(=O)C4[C@H]2C(=O)N(C(C)CO)[C@@H]3C1=O` (stereo not given in full) came in with a composite z-score of 0.465.

Take `COc1ccc(CCNC(=O)[C@@H]2c3ccccc3C(=O)N(C3CCCCC3)[C@H]2c2ccc(CO)cc2)cc1`: the composite z-score stood at 1.01.

In turn, `C=CCNC(=O)[C@H]1[C@@H]2C(=O)O[C@@H](c3ccccc3)[C@@H](c3ccccc3)N2[C@@H](c2ccccc2OCCO)[C@]12C(=O)N(C(=O)OCCOC)c1ccc(C#CC3(O)CCCCCC3)cc12` showed a composite z-score of 0.977.

For `C#Cc1cc2ccccc2oc1=O`, the composite z-score is -0.314.

In turn, `CCCC=C(CCC)[C@@H](NS(=O)(=O)CC12CCC(CC1=O)C2(C)C)c1ccc(C(=O)OC)cc1` (stereo not given in full) showed a composite z-score of 1.33.

The next assay relates to Human papillomavirus type 1a E7 protein (residues 1-88). As to the kind of experiment: HPV1a E7 small-molecule binders, primary screen, biochemical, small-molecule microarray, residues 1-88, 635 nm (AID 1129). The following applies: small-molecule microarray binding, fluorescence 635 nm; higher = more signal.
The molecule `COC(=O)[C@@H]1N=C(c2ccc(OCCCO)cc2)O[C@@H]1C` gave a composite z-score of 0.0927.

`C=C[C@H]1C(C(=O)OCC)=CC[C@@H](c2ccccc2)N1S(=O)(=O)c1ccc(C)cc1` yielded a composite z-score of 1.22.

`CC(c1ccccc1)C(O)C1C=CC2C(=O)N(C)C(=O)C2N1Nc1ccccc1` (stereo not given) returned a composite z-score of 1.24.

As for `NC(=O)NCC#Cc1ccc2c(c1)[C@]1(C(=O)N2)[C@H](c2ccccc2OCCO)N2[C@H](c3ccccc3)[C@H](c3ccccc3)OC(=O)[C@H]2[C@@H]1C(=O)NC[C@H](O)c1ccccc1`, the composite z-score is -0.28.

`CCCCC[C@H]1OC[C@@]23C=C(Br)[C@@H](CC12)[C@@]1(CO1)C3=O` (stereo not given in full) yielded a composite z-score of -0.327.

`CCC#CCN(Cc1ccccc1Br)[C@H](/C=C/C1CC1)[C@@H](O)Cc1ccccc1` gave a composite z-score of -0.499.

`COC(=O)C(CC#Cc1ccc2c(c1)[C@]1(C(=O)N2)[C@H](c2ccc(O)cc2)N2[C@H](c3ccccc3)[C@H](c3ccccc3)OC(=O)[C@H]2[C@@H]1C(=O)NC[C@H](O)c1ccccc1)C(=O)OC` yielded a composite z-score of 0.779.

`CCCCC(O)C1C=CC2C(=O)N(C)C(=O)C2N1N(c1ccccc1)c1ccccc1` (stereo not given): the composite z-score was determined as 1.15.

The molecule `O=C1[C@H]2C=C(I)[C@H](C[C@@H]2OCCOCCO)[C@@]12CO2` had a composite z-score of 0.747.

In turn, `C=CC[C@]1(C(=O)N2CCCCC2)N=C(c2ccc(OCCCO)cc2)O[C@H]1c1ccccc1CN=[N+]=[N-]` showed a composite z-score of 1.24.

The molecule `COC(=O)[C@@]1(Cc2ccc(OC)cc2)[C@H]2c3cc(C(=O)N4CCCC4)n(CCO)c3C[C@H]2CN1C(=O)c1ccccc1` showed a composite z-score of 1.18.

In turn, `C=CC[C@]1(C(=O)N2CCOCC2)COC(c2ccc(OCCCO)cc2)=N1` came in with a composite z-score of 1.3.

Molecule `CN(C)C(=O)[C@]1(CCC(=O)OC(C)(C)C)N=C(c2ccc(OCCCO)cc2)O[C@@H]1c1ccccc1CN=[N+]=[N-]` showed a composite z-score of 1.21.

`CO[C@H]1O[C@H](CO)[C@@H](OC(=O)Nc2ccc3c(c2)OCO3)[C@H](OC(=O)Nc2ccc3c(c2)OCO3)[C@@H]1OC(=O)Nc1ccc2c(c1)OCO2` registered a composite z-score of 1.3.

As to `C=C[C@@H](OC)[C@H](OC(=O)Nc1ccc(OC)cc1)c1ccc(O)c(F)c1`, the composite z-score is -0.0707.

`COC(=O)c1c(CC[C@@H](CO)NC(=O)N[C@@H](C)Cn2cc(-c3ccccn3)nn2)oc(C(C)=O)c1C(=O)OC` yielded a composite z-score of -0.0012.

On to `CCCC[C@@H](O)C1=C(COC)C[C@H]2C(=O)N(Cc3ccccc3)C(=O)[C@H]2[C@H]1CO`, for which the composite z-score turned out to be 0.33.

Regarding `CCCN1C(=O)[C@]2(Cc3ccccc31)N=C(c1ccc(OCCCO)cc1)O[C@@H]2c1ccccc1`, the composite z-score worked out at 1.22.

In the case of `CCOC(=O)C[C@H]1[C@H](OC(=O)c2ccc(C(=O)c3ccccc3)cc2)[C@@H](NC(=O)C2CCCCC2)c2cc(OCCCO)ccc2N1C(=O)c1ccc2ccccc2n1`, the composite z-score amounted to 0.835.

As for `COc1cccc(C)c1NC(=O)O[C@H]1[C@H](OC(=O)Nc2ccc3c(c2)OCO3)[C@@H](OC(=O)Nc2ccc3c(c2)OCO3)[C@@H](OC)O[C@@H]1CO`, the composite z-score came to 1.25.

For the molecule `CC(C)(C)OC(=O)COc1cccc(C(=O)CCN2CCOCC2)c1`, the composite z-score turned out to be 0.355.

`CC(C)NC(=O)[C@@]1(C)c2ccccc2C(=O)N(Cc2ccc(OC(F)(F)F)cc2)[C@H]1c1ccc(CO)cc1` displayed a composite z-score of -0.14.

Molecule `COc1cc2c(cc1O)C(c1cccs1)N(Cc1cc3c(cc1Br)OCO3)CC2` (stereo not given) had a composite z-score of 1.28.

The molecule `CCCCNC(=O)c1ccc(C#CC(C)(C)C)c(OC(C)=O)c1` yielded a composite z-score of 0.712.

Consider `CCCC1(C(=O)OC)C=C2C(=C(C)C(=O)C2C)CN1` (stereo not given), for which the composite z-score is -0.0152.

`O=C(C1N=C(c2ccc(OCCCO)cc2)N(c2ccccc2)O1)N1CCCCC1` (stereo not given): the composite z-score is 1.25.

`CCCCN1CC=CC23O[C@@H]4/C=C\CCC(C)OC(=O)C4[C@H]2C(=O)N(CCCO)[C@@H]3C1=O` (stereo not given in full) displayed a composite z-score of -0.708.

`Cc1ccc(S[C@]2(C(=O)NCC(F)(F)F)CC(=O)N(Cc3cc(C(F)(F)F)cc(C(F)(F)F)c3)[C@@H]2c2ccc(CO)cc2)cc1` returned a composite z-score of -1.33.

As to `COC(=O)[C@@]1(Cc2ccc(F)cc2)[C@H]2c3cc(C(=O)N(C)C)n(CCc4ccc(OC)c(Br)c4)c3C[C@H]2CN1C(=O)c1ccccc1`, the composite z-score turned out to be 0.902.

As for `O=C(NCCN1CCOCC1)[C@@H]1c2ccccc2C(=O)N(Cc2ccccc2Cl)[C@H]1c1ccc(CO)cc1`, the composite z-score is -0.867.

As to `CCCCCN1CC=CC23O[C@@H]4/C=C\CCCOC(=O)C4[C@H]2C(=O)N(C(C)CO)[C@@H]3C1=O` (stereo not given in full), the composite z-score was -0.402.

In turn, `COc1ccc(CCNC(=O)[C@@H]2c3ccccc3C(=O)N(C3CCCCC3)[C@H]2c2ccc(CO)cc2)cc1` had a composite z-score of 0.883.

Turning to `C=CCNC(=O)[C@H]1[C@@H]2C(=O)O[C@@H](c3ccccc3)[C@@H](c3ccccc3)N2[C@@H](c2ccccc2OCCO)[C@]12C(=O)N(C(=O)OCCOC)c1ccc(C#CC3(O)CCCCCC3)cc12`, the composite z-score amounted to 1.18.

For the molecule `C#Cc1cc2ccccc2oc1=O`, the composite z-score is -0.451.

`CCCC=C(CCC)[C@@H](NS(=O)(=O)CC12CCC(CC1=O)C2(C)C)c1ccc(C(=O)OC)cc1` (stereo not given in full) came in with a composite z-score of 0.71.
